Source: paper PMC4336329 (PLoS ONE, 2015)
In all, about 310,000 compounds went through this assay and about 2,200 (0.71%) showed an effect of 50% or more. Effects have a minus sign here. This excerpt belongs to a sample that is enriched for strong results.

What follows are compounds tested against human ether-à-go-go-related gene (hERG) potassium channel (human, UniProt Q12809) (assay: primary screen, population patch clamp on CHO cells stably expressing hERG; higher = less effect of the substance).
Sequence of human ether-à-go-go-related gene (hERG) potassium channel (Q12809 whole entry, looked up): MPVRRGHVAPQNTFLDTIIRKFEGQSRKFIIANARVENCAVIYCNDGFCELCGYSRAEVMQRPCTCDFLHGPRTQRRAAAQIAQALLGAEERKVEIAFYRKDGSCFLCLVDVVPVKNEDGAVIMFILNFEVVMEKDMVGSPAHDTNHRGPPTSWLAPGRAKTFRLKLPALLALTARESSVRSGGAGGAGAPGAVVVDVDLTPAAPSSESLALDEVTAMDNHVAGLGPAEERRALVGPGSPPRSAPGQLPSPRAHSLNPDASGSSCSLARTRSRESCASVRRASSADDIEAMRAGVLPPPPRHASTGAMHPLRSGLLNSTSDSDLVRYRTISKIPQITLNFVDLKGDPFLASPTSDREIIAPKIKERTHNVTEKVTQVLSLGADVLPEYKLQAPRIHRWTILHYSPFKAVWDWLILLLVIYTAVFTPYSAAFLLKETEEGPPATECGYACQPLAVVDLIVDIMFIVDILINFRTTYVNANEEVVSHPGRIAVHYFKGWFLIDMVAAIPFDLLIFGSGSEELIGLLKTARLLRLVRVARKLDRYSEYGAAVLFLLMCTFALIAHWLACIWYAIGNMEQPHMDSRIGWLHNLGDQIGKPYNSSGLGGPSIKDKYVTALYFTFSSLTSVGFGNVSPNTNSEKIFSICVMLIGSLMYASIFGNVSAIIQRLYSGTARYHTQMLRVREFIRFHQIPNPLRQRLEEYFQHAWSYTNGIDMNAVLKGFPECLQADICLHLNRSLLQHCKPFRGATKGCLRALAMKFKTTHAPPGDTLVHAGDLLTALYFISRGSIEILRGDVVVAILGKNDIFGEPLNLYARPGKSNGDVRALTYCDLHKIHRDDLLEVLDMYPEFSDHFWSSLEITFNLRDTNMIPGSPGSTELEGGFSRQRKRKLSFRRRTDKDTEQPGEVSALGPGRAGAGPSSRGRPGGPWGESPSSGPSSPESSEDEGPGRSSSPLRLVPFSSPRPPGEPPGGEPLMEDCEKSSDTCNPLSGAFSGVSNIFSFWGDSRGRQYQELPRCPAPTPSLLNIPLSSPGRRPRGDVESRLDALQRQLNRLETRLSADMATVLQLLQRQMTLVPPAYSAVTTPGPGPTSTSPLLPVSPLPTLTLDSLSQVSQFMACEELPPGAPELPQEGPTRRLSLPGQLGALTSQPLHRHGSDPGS
`S=C1NNC2(NN1)C1CC3CC(C1)CC2C3` was tested, and the “hERG current change (%, negative = inhibition) at 1uM” value was 12.4%.
`CCn1cc(C2=NC(CCSC)CO2)c2ccccc21` (stereo not shown) was tested, and the “hERG current change (%, negative = inhibition) at 1uM” value was 12%.
In the case of `CN1CCN(CC(=O)Nc2cccc([N+](=O)[O-])c2)CC1`, the “hERG current change (%, negative = inhibition) at 1uM” value is reported as 5.95%.
`O=C(NCCc1ccc(F)cc1)c1cc([N+](=O)[O-])ccc1N1CCOCC1` was tested, and the “hERG current change (%, negative = inhibition) at 1uM” value was -98.2%.
In the case of `COc1ccc(N2CCN(CC(O)COc3ccc([N+](=O)[O-])cc3)CC2)cc1.Cl` (stereo not shown), the “hERG current change (%, negative = inhibition) at 1uM” value is reported as -45.5%.
With `CCCCN(C)Cc1c(O)ccc2c(-c3ccccc3)cc(=O)oc12` the “hERG current change (%, negative = inhibition) at 1uM” value was -4.52%.
`CCOc1ccc(NC(=O)CN(C)C(=O)c2ccc(NC3CC3)c([N+](=O)[O-])c2)cc1OCC` was tested, and the “hERG current change (%, negative = inhibition) at 1uM” value was -18.3%.
`O=C(CCN1CCN(C/C=C/c2ccccc2)CC1)Nc1cccc(F)c1` was tested, and the “hERG current change (%, negative = inhibition) at 1uM” value was -62.6%.
In the case of `CCOC(=O)C(Cc1ccccc1)(NC(C)=O)C(=O)OCC`, the “hERG current change (%, negative = inhibition) at 1uM” value is reported as 14.4%.
With `CCCC(=O)Nn1cnc2c(c1=O)C1(CCCCC1)Cc1ccccc1-2` the “hERG current change (%, negative = inhibition) at 1uM” value was 7.68%.
With `Cc1ccc(CNC(=O)CN(Cc2ccccc2)S(C)(=O)=O)cc1` the “hERG current change (%, negative = inhibition) at 1uM” value was -3.4%.
In the case of `Cc1ccccc1C(=O)c1cccn1CC(=O)NCCCN1CC(C)CC(C)C1` (stereo not shown), the “hERG current change (%, negative = inhibition) at 1uM” value is reported as -59%.
For `C=CCOn1c(C)c(C(C)=O)c2c3nonc3ccc21`, the “hERG current change (%, negative = inhibition) at 1uM” value was 13.1%.
For `CCN(CC)CCN1C(=O)c2ccccc2NC1c1ccc(Br)cc1` (stereo not shown), the “hERG current change (%, negative = inhibition) at 1uM” value was -82.8%.
With `CC(C)C[NH+]=c1cc(-c2ccccc2)oc2ccc(Cl)cc12.F[B-](F)(F)F` the “hERG current change (%, negative = inhibition) at 1uM” value was -81.1%.
In the case of `Fc1ccc(C(c2nnnn2Cc2cccs2)N2CCN(C3CCCCC3)CC2)cc1` (stereo not shown), the “hERG current change (%, negative = inhibition) at 1uM” value is reported as -46.6%.
With `COc1ccccc1NS(=O)(=O)c1cccc(C(=O)NCC(c2ccc(F)cc2)N2CCOCC2)c1` (stereo not shown) the “hERG current change (%, negative = inhibition) at 1uM” value was -2.64%.
For `CC1CCN(CCCn2c(=S)[nH]c3ccccc3c2=O)CC1`, the “hERG current change (%, negative = inhibition) at 1uM” value was -13.5%.
`CCC1CCCCN1CCCNC(=O)c1ccc2c(c1)N(Cc1ccc(F)cc1)C(=O)c1ccccc1S2=O` (stereo not shown) was tested, and the “hERG current change (%, negative = inhibition) at 1uM” value was -13.7%.
In the case of `CC(C)(C)CC(=O)OCC(=O)Nc1cc(C(C)(C)C)nn1-c1ccccc1`, the “hERG current change (%, negative = inhibition) at 1uM” value is reported as -12.9%.
`CC(=O)Nc1ccc2c(c1)nc(CCN1CCN(c3ccccn3)CC1)n2C` was tested, and the “hERG current change (%, negative = inhibition) at 1uM” value was 12%.
For `Cl.c1ccc(CN2C3=NCCCN3c3ccccc32)cc1`, the “hERG current change (%, negative = inhibition) at 1uM” value was -29%.
For `CN(C)C1(CNC(=O)Nc2ccc(Cl)c(Cl)c2)CCCCC1`, the “hERG current change (%, negative = inhibition) at 1uM” value was 3.77%.
With `CSCCC(=O)N1CCC(n2nccc2NC(=O)CCc2ccccc2)CC1` the “hERG current change (%, negative = inhibition) at 1uM” value was 5.02%.
`O=C(NCCc1ccccc1F)/C(=C/c1cccnc1)NC(=O)c1ccccc1` was tested, and the “hERG current change (%, negative = inhibition) at 1uM” value was -3.24%.
For `O=C(CSc1nnc(-c2ccccc2Br)o1)Nc1nncs1`, the “hERG current change (%, negative = inhibition) at 1uM” value was -63.5%.
With `CS(=O)(=O)NCc1nnc(SCc2c(F)cccc2Cl)o1` the “hERG current change (%, negative = inhibition) at 1uM” value was -1.52%.
For `Cc1ccc(-c2c[n+]3c(n2-c2ccccc2)CCC3)cc1.[Br-]`, the “hERG current change (%, negative = inhibition) at 1uM” value was 1.57%.
For `C=CCn1c(SCC(=O)N2CCCC2=O)nc2sc(CC)cc2c1=O`, the “hERG current change (%, negative = inhibition) at 1uM” value was -20%.
With `O=C(Nc1ccc(NC(=O)c2cccs2)cc1)c1cccnc1` the “hERG current change (%, negative = inhibition) at 1uM” value was 13.4%.
`O=C(CCS(=O)(=O)Cc1ccccc1)N1CCN(c2ccc([N+](=O)[O-])cc2)CC1` was tested, and the “hERG current change (%, negative = inhibition) at 1uM” value was -81%.
`CC(=O)Oc1ccc2c3c(c(=O)oc2c1C)CCCC3` was tested, and the “hERG current change (%, negative = inhibition) at 1uM” value was 15.5%.
With `COCCNC(=O)CSc1nc2sccc2c(=O)n1-c1ccccc1` the “hERG current change (%, negative = inhibition) at 1uM” value was 16.6%.
`CC/C(=N\NC(=O)c1ccc(N2CCCC2=O)cc1)c1ccccc1` was tested, and the “hERG current change (%, negative = inhibition) at 1uM” value was 10.8%.
For `CCC(O)(CCN1CCCCC1)c1ccccc1` (stereo not shown), the “hERG current change (%, negative = inhibition) at 1uM” value was 3.27%.
For `Cc1ccc(S(=O)(=O)N(CCC(=O)O)c2ccccc2)cc1`, the “hERG current change (%, negative = inhibition) at 1uM” value was 4.11%.
In the case of `CCCCn1c(CCNC(=O)CC)nc2ccccc21`, the “hERG current change (%, negative = inhibition) at 1uM” value is reported as 0.197%.
`CCOC(=O)C1(CCOc2ccccc2)CCN(Cc2cnc(C)s2)CC1` was tested, and the “hERG current change (%, negative = inhibition) at 1uM” value was -18.8%.
`CC1CN(C(C)C)C(C)CC1OC(=O)c1ccccc1` (stereo not shown) was tested, and the “hERG current change (%, negative = inhibition) at 1uM” value was 16.7%.
In the case of `CCN(CC)S(=O)(=O)c1ccc(NC(=O)COC(=O)c2c[nH]c(=O)[nH]c2=O)cc1`, the “hERG current change (%, negative = inhibition) at 1uM” value is reported as 11.1%.
`Cc1ccccc1NC(=O)C1CCN(c2cc(-c3ccccc3)nc3ncnn23)CC1` was tested, and the “hERG current change (%, negative = inhibition) at 1uM” value was 5.72%.
For `CN1CC(=O)Nc2ccc([N+](=O)[O-])cc2C1=O`, the “hERG current change (%, negative = inhibition) at 1uM” value was 17.6%.
`O=C(Cc1ccccc1)N1CCN(c2ccc([N+](=O)[O-])cc2)CC1` was tested, and the “hERG current change (%, negative = inhibition) at 1uM” value was -36.4%.
